What all share (assay): NCI-60 one-dose screen, 48 h (100 = growth as untreated, 0 = no growth, -100 = all killed)
Assay [1] has as its system EKVX NSCLC. The conditions noted are these: 10 µM unless noted.
For assay [2], the system named is SN12C renal. The conditions noted are these: 10 µM unless noted.
Assay [3] concerns UO-31 renal. The conditions noted are these: 10 µM unless noted.
For assay [4], the system named is ACHN renal. The conditions noted are these: 10 µM unless noted.
The subject of assay [5] is CAKI-1 renal. To be noted: 10 µM.
The test system of assay [6] is A498 renal. The conditions noted are these: 10 µM unless noted.
In assay [7] the test system is CCRF-CEM leukemia. The conditions noted are these: 10 µM unless noted.
Assay [8] deals with SR leukemia. To be noted: 10 µM unless noted.
In assay [9] the test system is OVCAR-8 ovarian. The conditions noted are these: 10 µM unless noted.
Assay [10] concerns OVCAR-5 ovarian. To be noted: 10 µM unless noted.
The subject of assay [11] is OVCAR-4 ovarian. The conditions noted are these: 10 µM unless noted.
Assay [12] concerns SK-OV-3 ovarian. The conditions noted are these: 10 µM unless noted.
Assay [13] has as its system IGROV1 ovarian. To be noted: 10 µM unless noted.
Assay [14] deals with HS 578T breast. The conditions noted are these: 10 µM unless noted.
For assay [15], the system named is NCI/ADR-RES ovarian. To be noted: 10 µM unless noted.
Assay [16] has as its system TK-10 renal. The conditions noted are these: 10 µM unless noted.
The test system of assay [17] is MOLT-4 leukemia. The conditions noted are these: 10 µM unless noted.
Assay [18] deals with RPMI-8226 leukemia. The conditions noted are these: 10 µM unless noted.

SMILES strings stand for the structures. This is part of a sample that, as a whole, favours compounds with a hit. Of some 83,000 tested, about 20% had one in any assay.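 96-well plates, one dose, 48 hours. Percent growth reported; active if below 10.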 A number with no mark means an inactive call. Calls of active or inactive are those of the source.

Regarding `C=CCn1c(SCC(=O)Nc2cccc(C(=O)/C=C/c3ccccc3Cl)c2)nc2ccccc2c1=O`, the growth was 94.7% in assay [1]; 91.5% in [2]; 73% in [3]; 96.3% in assay [4]; 79.2% in assay [5]; 82.8% in assay [6]. The growth was 93.8% in assay [7]; 14% in assay [8]; 92% in [9]; 95.1% in assay [10]; 87.7% in assay [11]; 119% in [12]. In addition, the growth was 92% in [13], 89.6% in [14] and 90.4% in [15].

With `O=C1Nc2ccc(Cl)cc2/C1=C/c1ccc(OCc2ccc(Br)cc2F)cc1`, the growth in assay [1] was 97.5%; in [2] it was 103%; in assay [3] it was 84.4%; in assay [16], 116%; in assay [4], 103%; in assay [5], 84.3%. Further, the growth is 94.2% in [7]; 98.9% in [17]; 97.2% in assay [8]; 95.8% in assay [18]; 99.8% in assay [9]; 101% in assay [10]. For the same compound, the growth in assay [11] is 100%; in [12], 98%; in assay [13], 104%; in assay [14], 102%; in [15], 98.2%.

On to `CC(C)(C)CC(C)(C)n1nnnc1C(Nc1ccccc1)c1cc2cccc3ccc4cccc1c4c32` (stereo not drawn), for which the growth in [1] was 73.5%; in assay [2], 78.4%; in [3], 73.1%; in [16] it was 94.6%; in assay [4], 87.5%; in assay [5], 55.8%. For the same compound, the growth in [7] was 86.7%; in assay [17] it was 73.2%; in assay [8], 82.3%; in assay [18] it was 82.2%; in assay [9] it was 86.4%; in [10], 85.3%. Also, the growth in assay [11] was 82.7%; in assay [12], 87.1%; in assay [13] it was 92.6%; in [14], 90.3%; in assay [15], 81.7%.

In the case of `Cc1cn(-c2cc(NC(=O)c3cncc(C#Cc4cnc5ccc(O[C@H]6CCOC6)nn45)c3)cc(C(F)(F)F)c2)cn1`, the growth in [1] is 89.9%; in assay [2], 72%; in assay [3], 55.7%; in assay [16], 133%; in [4], 87.7%; in assay [5], 88.5%. For the same compound, the growth in assay [7] is 95.6%; in assay [17], 88.9%; in assay [8], 47.8%; in assay [18] it was 85.4%; in assay [9] it was 92.6%; in assay [10], 80.3%. Also, the growth was 90.1% in assay [11]; 119% in assay [12]; 65.3% in assay [13]; 73.7% in [14]; 101% in assay [15].

As to `CC(=O)Oc1ccc(CCN2C(=O)CSC2=S)cc1`, the growth is 97.3% in assay [1]; 69% in assay [2]; 76.8% in [3]; 93.6% in assay [4]; 81.6% in assay [5]; 57.9% in assay [7]. Further, the growth in assay [17] is 88.2%; in assay [8] it was 68.9%; in assay [18], 37.6%; in assay [9], 103%; in assay [10], 97.9%; in assay [11] it was 93.8%. Also, the growth in [12] was 113%; in assay [13], 103%; in assay [14], 100%; in [15], 96.4%.

Turning to `COc1ccc(-c2nc3cc(Cl)c(Cl)cc3n2CC(=O)N=Nc2c(O)[nH]c3ccccc23)cc1`, the growth is 72.4% in assay [1]; 38.4% in [2]; 76.9% in assay [3]; 95.7% in [16]; 50.8% in assay [4]; 56.5% in [5]. For the same compound, the growth was 39.9% in [7]; 47.4% in assay [17]; 66.4% in assay [8]; 62.5% in assay [18]; 78.4% in [9]; 63% in assay [10]. The growth in assay [11] was 75.1%; in [12], 100%; in assay [13], 52.9%; in assay [14] it was 53.4%; in [15], 44.3%.

As for `CCOC(=O)c1c(Nc2ccccc2)nn2c(-c3ccc(OC)c(OC)c3)ccnc12`, the growth was 77.1% in [1]; 67.9% in assay [2]; 42.9% in [3]; 80.6% in [16]; 54.8% in assay [4]; 44.4% in assay [5]. Moreover, the growth in [7] is 30.9%; in assay [17] it was 36.5%; in assay [8], 23.6%; in assay [18], 30.4%; in assay [9], 50.5%; in [10], 84.7%. Besides, the growth in [11] is 72.4%; in assay [12], 72%; in [13] it was 102%; in assay [15] it was 48.9%.

As to `C=CCn1c(SCC(=O)Nc2cccc(C(=O)/C=C/c3ccc(Br)cc3)c2)nc2ccccc2c1=O`, the growth is 106% in assay [1]; 88.8% in [2]; 71.2% in assay [3]; 84.5% in assay [4]; 73.7% in assay [5]; 89.3% in [6]. The growth in assay [7] is 95.5%; in assay [18], -3.89% (active); in assay [9], 81.6%; in assay [10], 96.2%; in [11] it was 87.9%; in assay [12], 108%. Besides, the figures for the growth in [13], in [14] and in assay [15] were 93.6%, 83.3% and 91.5%, respectively.

Consider `CCOC(=O)c1c(Nc2ccccc2)nn2c(-c3ccc(Br)cc3)ccnc12`, for which the growth in [1] was 81.5%; in [2], 68.3%; in [3] it was 65.1%; in assay [16], 90.6%; in assay [4] it was 34%; in assay [5], 57.6%. Besides, the growth in assay [7] was 85.8%; in [17], 87.6%; in [8], 70.7%; in assay [18], 95.8%; in assay [9], 69.2%; in assay [10], 80.4%. Also, the growth was 53.5% in [11]; 59.2% in assay [12]; 71% in assay [13]; 62.8% in assay [14]; 59.8% in [15].

Regarding `COc1ccc(-c2ccnc3c(C#N)c(Nc4ccccc4)nn23)cc1OC`, the growth in [1] is 98.9%; in [2], 89.8%; in assay [3], 67.9%; in [16] it was 65.8%; in assay [4] it was 86.4%; in assay [5], 60.2%. For the same compound, the growth was 93.8% in assay [7]; 84.9% in assay [17]; 73.8% in assay [8]; 78.3% in assay [18]; 85.2% in assay [9]; 83.2% in assay [10]. The growth is 103% in [11]; 100% in assay [12]; 96.1% in assay [13]; 84% in [14]; 85.5% in assay [15].

For the compound `O=C(Nc1cc(Cl)cc(Cl)c1)Nc1ccc2oc(=O)ccc2c1`, the growth in [1] is 17%; in assay [2] it was 4.07% (active); in assay [3], 3.75% (active); in [4], 4.26% (active); in [5], 7.57% (active); in assay [6] it was -8.24% (active). Also, the growth is 24.9% in [7]; 12.4% in assay [17]; 3.42% (active) in [8]; 1.84% (active) in [18]; 12.5% in assay [9]; 36.4% in [10]. Besides, the growth was 19.5% in assay [11]; 25.7% in assay [12]; 26.4% in [13]; 39.4% in assay [14]; 10.9% in [15].

Consider `CC(C)(C)n1nnnc1C(Nc1nccs1)c1cc2cccc3ccc4cccc1c4c32` (stereo not drawn), for which the growth was 91% in [1]; 98.5% in assay [2]; 84.9% in assay [3]; 99% in assay [16]; 97.4% in assay [4]; 51.1% in assay [5]. Besides, the growth was 98.7% in assay [7]; 96.6% in assay [17]; 84.5% in assay [8]; 94.9% in assay [18]; 97.6% in assay [9]; 59.7% in [10]. For the same compound, the growth in assay [11] is 95.3%; in assay [12], 109%; in [14], 88.3%; in [15], 103%.

In the case of `Nc1nc(-c2cccc([N+](=O)[O-])c2)c(N=Nc2ccccc2[N+](=O)[O-])s1`, the growth was 48.7% in [1]; 1.17% (active) in assay [2]; -36.4% (active) in assay [3]; -38.6% (active) in [16]; -72.6% (active) in assay [4]; -27% (active) in assay [5]. The growth in assay [7] is 46.7%; in assay [17], 62%; in [8], 48.5%; in assay [18], 36.4%; in [9] it was 8.47% (active); in assay [10], 43.5%. The growth in [11] is -2.02% (active); in assay [12], -46.6% (active); in [13], 1.09% (active); in assay [14], 6.64% (active); in [15] it was 16.8%.

`CCOC(=O)c1ccc(N/C=C/C(=O)c2ccccc2)cc1`: the growth in [1] is 103%; in assay [2], 99.7%; in assay [3], 99.1%; in assay [4] it was 98.5%; in assay [5], 92.7%; in assay [6], 99.9%. The growth in assay [7] was 102%; in assay [17], 97%; in assay [8] it was 87.8%; in [18], 100%; in assay [9] it was 102%; in [10] it was 101%. Besides, the growth in assay [11] is 105%; in assay [12], 113%; in assay [13] it was 110%; in assay [14] it was 113%; in assay [15], 103%.

Consider `CCc1ccc(NC(=O)N[C@@H](Cc2cc(F)cc(F)c2)C(=O)N[C@@H]2C(=O)N3CCC[C@H]3C(=O)N3CCO[C@H](C)[C@H]3C(=O)N[C@@H](CO)C(=O)N3C[C@H](C)C[C@H]3C(=O)O[C@H]2C)c(F)c1`, for which the growth in assay [1] was 28.4%; in [2] it was 22.5%; in assay [3] it was 36.4%; in [16] it was 55.9%; in assay [4] it was 34.7%; in assay [5] it was 20.3%. For the same compound, the growth in assay [7] was 35%; in assay [17], 43.3%; in assay [8], 32%; in [9], 22.9%; in assay [10], 35.9%; in assay [11] it was 22.9%. Further, the growth in assay [12] is 26.3%; in [13], 39.5%; in assay [14] it was 35.8%; in assay [15] it was 70%.

In the case of `CN1CCN(c2ccc(C(=O)Nc3cccc(-c4cn(-c5ccc(S(N)(=O)=O)cc5)nn4)c3)cc2C(F)(F)F)CC1`, the growth is 89.9% in assay [1]; 92.4% in assay [2]; 86.9% in assay [3]; 87.6% in [4]; 73.8% in [5]; 97.6% in [6]. The growth was 70.8% in assay [7]; 13.2% in assay [17]; -1.19% (active) in [8]; 10.7% in assay [18]; 86.7% in [9]; 84.3% in assay [10]. Also, the growth was 84.8% in [11], 102% in assay [12], 86.9% in assay [13] and 101% in assay [15].

(Values after PubChem BioAssay (NCI).)
